Screens (PubChem BioAssay)
Shown are actives, neighbours in structure and some others; about 19% of the full set was active somewhere.
HepG2 tox: qHTS for Inhibitors of TGF-b: Cytotox Counterscreen. HepG2 CAGA-GFP viability, ATP luminescence, 18 h. hit rate 0.76% among 410,000. Potency, µM (highest dose often 46.1 µM), for the others: at the top dose activity change, negative = cytotoxicity, hits mostly cytotoxic. AID 588856, 2011; also: potency is read from the fitted curve at half-maximal effect
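CellTiter-Glo luminescence gave cytotoxicity after 18 hours at 37 degrees C. The cells were HepG2 CAGA-GFP in 1% FBS DMEM, stimulated with 500 pg/mL TGF-beta after compound addition. %Activity was normalised to no-cell wells (complete cell-killing) and DMSO (no toxicity), and curves were fitted and classified.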
TDP1 cell noCPT: qHTS for Inhibitors of human tyrosyl-DNA phosphodiesterase 1 (TDP1): qHTS in cells in absence of CPT; DT40 Tdp1-/- hTDP1 cells, no CPT, ATP luminescence, 48 h; Potency, µM (series often up to 46.2 µM), for the others: at the top dose activity change, negative = growth inhibition, hits mostly inhibitors; hit rate 15% among 420,000; also: potency is read from the fitted curve at half-maximal effect; % is scaled to controls: 0 for no effect and ±100 for the full control effect; nearly all actives have a fitted effect of over 55% in size
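No-CPT arm: Tdp1-/-;hTDP1 DT40 cells (400/well) plus compounds, incubated ≥48 hr at 37 °C. Readout CellTiter-Glo luminescence.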
S-ASM inh: Inhibitors of Secretory Acid Sphingomyelinase (S-ASM): qHTS; placental ASM, HMU-PC fluorogenic substrate, 60 min; Potency, µM (top dose mostly 57.5 µM), inactives show at the highest dose activity change, negative = inhibition, most hits filed as inhibitors; hit rate 0.006% among 340,000; AID 504937, 2011; also: potency is read from the fitted curve at half-maximal effect
Target sequence (P17405 47-631 limits assumed): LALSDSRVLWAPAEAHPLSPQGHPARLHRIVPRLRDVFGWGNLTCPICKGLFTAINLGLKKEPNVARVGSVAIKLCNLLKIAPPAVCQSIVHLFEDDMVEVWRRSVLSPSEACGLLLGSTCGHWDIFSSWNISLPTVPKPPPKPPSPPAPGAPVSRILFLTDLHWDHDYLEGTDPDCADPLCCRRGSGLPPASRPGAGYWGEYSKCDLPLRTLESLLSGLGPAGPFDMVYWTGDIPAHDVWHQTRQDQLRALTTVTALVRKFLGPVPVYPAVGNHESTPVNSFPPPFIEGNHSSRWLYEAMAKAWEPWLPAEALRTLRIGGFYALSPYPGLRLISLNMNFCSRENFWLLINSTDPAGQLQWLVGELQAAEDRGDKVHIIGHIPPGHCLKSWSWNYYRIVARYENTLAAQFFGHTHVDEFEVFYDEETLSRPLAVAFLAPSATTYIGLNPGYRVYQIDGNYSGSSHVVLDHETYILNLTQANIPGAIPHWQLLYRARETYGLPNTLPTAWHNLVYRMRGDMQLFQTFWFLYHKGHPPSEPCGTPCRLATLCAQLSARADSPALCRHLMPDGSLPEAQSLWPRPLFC
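Human placenta-derived ASM preincubated with compound 10 min at room temperature, then reacted with 9 uM (final) fluorogenic HMU-PC substrate for 60 min at 37 C. Stop solution raises pH to 10; fluorescence read at Ex 386/Em 447 nm.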
DT40 TDP1 CPT: qHTS for Inhibitors of human tyrosyl-DNA phosphodiesterase 1 (TDP1): qHTS in cells in presence of CPT; chicken DT40 Tdp1-/-;hTDP1 cells + 20 nM CPT, ATP luminescence, 48 h; Potency, µM (highest dose often 46.2 µM), for inactives: at the top dose activity change, negative = growth inhibition, most hits filed as inhibitors; hit rate 12% among 420,000; also: potency is read from the fitted curve at half-maximal effect; % is scaled to controls: 0 for no effect and ±100 for the full control effect; nearly all actives have a fitted effect of over 55% in size
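Chicken DT40 Tdp1-/- cells complemented with human TDP1, 400 cells/well, exposed to compounds plus 20 nM camptothecin for at least 48 h at 37 C; viability read as ATP content by CellTiter-Glo luminescence.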
TGFb inhibitor: qHTS for Inhibitors of TGF-b; AID 588855, 2011; hit rate 1.2% among 410,000; HepG2 CAGA-GFP TGF-b/SMAD3 reporter, GFP fluorescence, 18 h; TGF-beta stimulated, 500 pg/mL final; Potency, µM (titrated, usually from 46.1 µM), for the others: at the highest dose activity, negative = inhibition, hits mostly inhibitors; also: potency is read from the fitted curve at half-maximal effect; % is scaled to controls: 0 for no effect and ±100 for the full control effect; nearly all actives have a fitted effect of over 65% in size
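Smad-responsive CAGA-GFP expression was quantified in HEPG2 cells exposed to compounds and 500 pg/mL final TGF-beta for 18 h at 37 degrees C; unstimulated wells defined full inhibition.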
IL1B secr inh: qHTS for Inhibitors of Inflammasome Signaling: IL-1-beta AlphaLISA Primary Screen | activity change, % at 57.5 µM | hit rate 4.7% among 360,000 | THP-1 LPS/ATP IL-1B secretion, AlphaLISA, 16 h; stronger effect = lower value; in the data active = activity change below about -50%; inconclusive = mostly about -30% to -49%; also: % is scaled to controls: 0 for no effect and ±100 for the full control effect
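Secreted IL-1B measured by AlphaLISA bead assay after 16 h compound exposure of THP-1 cells; compounds (final up to 57.5 uM) added 1 h before LPS (250 ng/mL) and ATP (1.25 mM) stimulation; lower signal means less secretion.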
* marks the source's active call; other numbers are inactive results; ? = inconclusive; . = no result shown; [ ] = remark or other dose. Unless noted, calls follow the shape of the dose curve; as a rule, active = well fitted curve in the direction sought with a large enough effect; inconclusive = small, poorly fitted or top-dose-only effect, or another doubt; inactive = no such curve, though single readings can be large; an effect the other way counts as inactive or inconclusive.

SMILES | HepG2 tox | TDP1 cell noCPT | S-ASM inh | DT40 TDP1 CPT | TGFb inhibitor | IL1B secr inh
CN1CCN(c2ccc(CNS(=O)(=O)c3ccccc3)cc2)CC1 | 11% | -29% | 1% | 7% | -3% | .
COc1ccc(NC(=O)Nc2nnc(N(CC(C)C)CC(C)C)s2)c(OC)c1 | -96% | 18µM* | . | ? | ? | .
C/C=C1/C(=O)C[C@@H]2[C@H]3CCC4=CC(=O)CC[C@]4(C)[C@@H]3CC[C@]12C | . | 15µM* | . | ? | . | .
COc1cc(/C=N/NC(=O)c2ccccc2)ccc1O | -75% | 9% | -2% | -13% | -15% | 0
O=C(NC1CCCC1)C(c1ccco1)N1CCC(O)(c2ccc(Cl)cc2)CC1 (stereo not given) | . | 18µM* | . | 23µM* | . | -6
CC(=O)c1cccc(Nc2nc(-c3ccccc3)nc3ccccc23)c1 | 3% | ? | 1% | ? | -4% | -22
Cc1ccc(C(=O)OC(C(=O)Nc2ccc(Cl)cc2C(F)(F)F)c2ccccc2)cc1 (stereo not given) | -63% | 23µM* | -11% | ? | ? | 14
CCCCC(=O)Nc1ccc(NCc2ccc(C)s2)cc1 | 8% | 3.7µM* | 0% | ? | -4% | -13
CO[C@H]1[C@H](NC(=O)c2ccsc2)c2ccccc2C12CCN(Cc1cccc3ncccc13)CC2 | . | ? | . | -11%[9.04 µM] | . | .
Cc1ccc(CCNC(=O)c2oc(=O)c3ccccc3c2-c2ccc(C)cc2)cc1 | -35% | 23µM* | . | ? | ? | .
CC(C)C[C@H]1CN([C@@H](Cc2ccc(O)cc2)CN2CCC[C@@H]2CN2C(=S)NC[C@@H]2Cc2ccccc2)C(=S)N1CCc1ccccc1 | -5% | 6.5µM* | . | 6.5µM* | ? | -27
CN(C)Cc1csc(NC(=O)Nc2ccccc2Cc2ccccc2)n1 | -6% | ? | . | ? | 4% | -17
CN(Cc1ccccc1)c1ccc(-c2nc(-c3cccnc3)no2)cc1[N+](=O)[O-] | 7% | 1% | . | -6% | -26% | .
Cc1[nH]c(=O)[nH]c1C(=O)CCCCC(=O)OCC(=O)Nc1ccccn1 | 3% | 14% | 6% | 1% | -13% | -114*
COc1ccc(N(CC(=O)Nc2cc(C)ccc2C)S(=O)(=O)c2c(C)nn(C)c2C)cc1 | -16% | 26µM* | -3% | ? | 0% | 20
Cc1nnc(NC(=O)C(C)Sc2nnc(CCNC(=O)c3ccccc3F)n2C)s1 (stereo not given) | 8% | -9% | -3% | 2% | 14% | 17
COc1cc(CNC2CCCC2)cc(Cl)c1OCc1ccccc1Cl | -99% | 23µM* | -3% | 23µM* | ? | -94*
O=C1C(Cc2ccccc2)Nc2ncnc(N3CCOCC3)c2N1Cc1ccccc1 (stereo not given) | 0% | -16% | 3% | -15% | 0% | -4
Cc1cccc(OCC(=O)NCc2ccc3c(c2)CCN3C(=O)c2ccc(Cl)cc2)c1 | 0% | -5% | . | -4% | 7% | .
COc1ccc(-c2nc(-c3cccs3)c(-c3cccs3)[nH]2)cc1O | -8% | 13µM* | 8% | 16µM* | ? | -2
CCC(=O)c1ccc(OCC(O)CNC(C)c2ccccc2)cc1 (stereo not given) | -26% | ? | -2% | ? | 0% | 3
Cc1ccc(C(=O)NC(=S)Nc2ccc(N3CCOCC3)cc2)c(C)c1 | 2% | 23µM* | -11% | -1% | -10% | 2
CCOC(=O)c1cc2ccccc2n1C1CCN(C)CC1 | . | 26µM* | . | ? | . | -11
CCN1C(=O)[C@H]2[C@@H](c3ccc(C)cc3)N3C(=O)N(c4ccc(C)cc4)C(=O)[C@@]3(CC)[C@H]2C1=O | 3% | -16% | 2% | -6% | ? | 4
Cc1cnc(C)c(-c2cc(F)cc3c2OC(CNC(=O)CN2CCCC2)C3)n1 (stereo not given) | . | -17% | . | 9% | . | .
SMILES | HepG2 tox | TDP1 cell noCPT | S-ASM inh | DT40 TDP1 CPT | TGFb inhibitor | IL1B secr inh
C=CCN(C(=O)CCC(=O)Nc1cc(C)on1)C(C(=O)NC1CCCC1)c1ccc(CC)cc1 (stereo not given) | -20% | 15µM* | -3% | ? | 6% | -9
Cc1cc(C)cc(NC(=O)CCn2c(=O)c3cccn3c3ccccc32)c1 | -70% | 8.2µM* | -25% | 5.8µM* | -29% | 20
NC(=O)c1nn(-c2ccccc2)nc1NC(=O)CN1CCOCC1 | -14% | 19% | 0% | 5% | -1% | -2
Cc1cccc(-n2nc(C(=O)Nc3ccccc3)n3c(=O)cc(-c4ccccc4)nc23)c1 | -23% | 16µM* | 55% | ? | -8% | -9
CCCCN(CCCC)C(=O)c1cc2ccccc2c(=O)o1 | 7% | 16µM* | 2% | ? | -6% | 6
COc1cc(OC)c(C(=O)/C=C/c2ccc(OCc3ccccc3)c(OC)c2)c(OC)c1 | 6% | 23µM* | -2% | 23µM* | 0% | -90*
CCc1cc([N+](=O)[O-])cc(CC)c1N | -30% | -15% | -1% | -1% | -23% | -9
Cc1ccc(C)c(S(=O)(=O)N2CCN(C(=O)c3cncc(Br)c3)CC2)c1 | -11% | ? | -2% | 3% | ? | -3
O=C(CC(Sc1ccccc1)c1cccs1)c1ccco1 (stereo not given) | -29% | 26µM* | -2% | 18µM* | -24% | -70*
COc1cccc(NC(=O)CSc2nccn2-c2cccc(OC)c2)c1 | -45% | ? | 0% | ? | -19% | -13
Cc1ccc(NC(=O)CSc2nnc(-c3ccccc3)n2C)cc1 | 2% | -20% | . | -1% | -6% | .
Cc1nc2ccccn2c1C(=O)N/N=C/c1ccc([N+](=O)[O-])o1 | -18% | 5.8µM* | -6% | 2.9µM* | -20% | 28
